A short description of test [1]: Nuclear factor erythroid 2-related factor 2/antioxidant responsive element (Nrf2/ARE) small molecule agonists: qHTS cell viability counter screen in human keratinocytes (AID 1919968; active = well fitted curve in the direction sought with a large enough effect in the repeat runs; an effect the other way counts as inactive or inconclusive; note: nearly all actives have a fitted effect of over 55% in size; note: potency is the fitted concentration of half-maximal effect). An outline of the steps:
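CellTiter-Fluor fluorescence, read 1 h after reagent, gave viability in the same wells as the ARE-luciferase assay. KeratinoSens cells (1,500/well) had 23 h compound exposure at 37 C/5% CO2 following 5 h plating.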
In general terms: qHTS replaces the single test concentration by a dilution series.

The nature of test [2]: Nuclear factor erythroid 2-related factor 2/antioxidant responsive element (Nrf2/ARE) small molecule agonists: luciferase reporter gene qHTS assay in human keratinocytes (AID 1919969). Note: nearly all actives have a fitted effect of over 35% in size. Note: potency is the fitted concentration of half-maximal effect.
Test [3] has as its target Gonadotropin-releasing hormone receptor (Homo sapiens) (UniProt P30968). Description: Human gonadotropin-releasing hormone receptor (GnRHR) small molecule agonists, calcium flux assay in GnRHR-HEK293 cells (AID 1920063). Note: nearly all actives have a fitted effect of over 35% in size. Note: potency is the fitted concentration of half-maximal effect. The gist of the method:
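Agonist mode: compounds at 15 concentrations, in triplicate, went onto calcium dye-loaded GnRHR-HEK293 cells. Intracellular calcium was then followed as 480/540 nm fluorescence at 1 s intervals over 3 min.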
Background: Calcium flux is commonly read through the fluorescence of an indicator in the cells.

In test [4] the target is KiSS-1 receptor (Homo sapiens) (UniProt Q969F8). Description: Human kisspeptin (KISS1R) small molecule agonists, calcium flux assay in KISS1R-HEK293 cells (AID 1920064; active = well fitted curve in the direction sought with a large enough effect in the repeat runs; an effect the other way counts as inactive or inconclusive). An outline of the steps: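 Agonist mode: intracellular calcium rise tracked at 1 s intervals over 3 min (480/540 nm) immediately after compound addition to dye-loaded KISS1R-HEK293 stable cells. Each compound tested at 15 concentrations in triplicate.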

Test [5] in a line: G protein-coupled receptor (GPCR) small molecule agonists, calcium flux assay: HEK293 wild type cell line counter screen (AID 1920065). The gist of the method:
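Calcium flux counter screen: compound added in agonist mode at 15 concentrations in triplicate to dye-loaded parental HEK293 cells. Fluorescence (480/540) read kinetically for 3 min; ATP served as positive control.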

Test [6] is described as follows: p53 small molecule agonists, cell-based qHTS assay with human liver microsomes: qHTS cell viability counter screen (AID 1963579). Note: nearly all actives have a fitted effect of over 45% in size. Note: potency is the fitted concentration of half-maximal effect. An outline of the steps: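 Tox21 library compounds, delivered from DMSO stocks, were tested on p53RE-bla cells together with 0.5 mg/mL human liver microsomes and 0.5 mg/mL NADPH (final) over 16 h at 37 C; CellTiter-Glo luminescence served as the cytotoxicity measure.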

Test [7] in a line: p53 small molecule agonists, cell-based qHTS assay with rat liver microsomes: qHTS cell viability counter screen (AID 1963580). Note: nearly all actives have a fitted effect of over 45% in size. Note: potency is the fitted concentration of half-maximal effect. The gist of the method:
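Rat liver microsome (0.5 mg/mL final) and NADPH (0.5 mg/mL final) co-incubation with compounds for 16 h at 37 C on HCT-116 p53RE-bla cells; cytotoxicity taken from intracellular ATP luminescence.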

The nature of test [8]: p53 small molecule agonists, cell-based qHTS assay: qHTS cell viability counter screen (AID 1963581). Note: nearly all actives have a fitted effect of over 45% in size. Note: potency is the fitted concentration of half-maximal effect. An outline of the steps: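 Counter screen read by CellTiter-Glo luminescence (ATP content, 30 min at room temperature), run in the same wells as the beta-lactamase reporter read. HCT-116 p53RE-bla cells saw compounds for 16 h at 37 C.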
Test [9] concerns the target 5-hydroxytryptamine receptor 2A (Homo sapiens) (UniProt P28223). Description: 5-hydroxytryptamine receptor 2A (HTR2A) small molecule antagonists, cell-based qHTS assay (AID 1963586). Note: nearly all actives have a fitted effect of over 45% in size. The gist of the method:
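CHO cells stably expressing human HTR2A were plated for 18 h at 37 C, then loaded with calcium dye for 1 h. Compounds were preincubated 5 min at room temperature before DOI (4 nM solution) was added. Kinetic fluorescence was read for 3 min.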

The target of test [10] is Muscarinic acetylcholine receptor M1 (Homo sapiens) (UniProt P11229). Description: Cholinergic receptor muscarinic 1 (CHRM1) small molecule antagonists, cell-based qHTS assay (AID 1963588). Note: nearly all actives have a fitted effect of over 40% in size. The gist of the method: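 Compounds were tested at 15 concentrations in three independent runs. Dye-loaded CHRM1-CHO cells were exposed 5 min at room temperature before stimulation by acetylcholine added at 50nM. Intracellular calcium was read kinetically on FDSS for 3 min.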

For test [11] the target is unchanged. Description: Cholinergic receptor muscarinic 1 (CHRM1) small molecule agonists, cell-based qHTS assay (AID 1963589). Note: nearly all actives have a fitted effect of over 35% in size. An outline of the steps: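 Agonist-mode calcium-flux screen: compounds at 15 concentrations, three independent runs, were pin-transferred onto dye-loaded human CHRM1-CHO cells. Fluorescence was then recorded kinetically every second over minutes.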

The nature of test [12]: cAMP Responsive Elements (CRE) small molecule agonists, cell-based qHTS assay (AID 1963590). The gist of the method: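 Agonist mode: compound added to CRE-bla HEK 293T cells (2,000/well, 18 h after plating) for 3 h at 37 C/5% CO2. Reporter activity detected via FRET beta-lactamase substrate, 2 h room-temperature loading.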
Test [13] in a line: cAMP Responsive Elements (CRE) small molecule antagonists, cell-based qHTS assay (AID 1963591; active = well fitted inhibition curve with a large enough effect in the signal ratio in the repeat runs, not every such curve was filed as active; the % refers to the signal ratio). An outline of the steps: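 Antagonist mode: compounds are added alongside the adenylyl cyclase activator NKH477 (0.25 uM final) to CRE-bla HEK293T cells for 3 h. LiveBLAzer FRET substrate, 2 h at room temperature, reports bla expression.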
Test [14] concerns the target Beta-2 adrenergic receptor (Homo sapiens) (UniProt P07550). Description: Adrenergic beta2 receptor (ADRB2) small molecule antagonists, cell-based qHTS assay (AID 1963592). Note: series mostly up to about 92 µM; nearly all actives have a fitted effect of over 50% in size. An outline of the steps: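 Assay format: CHO-ADRB2 cells, 18-20hr seeding at 37C/5% CO2, then compound plus 1nM isoproterenol agonist mix for 0.5hr RT. Homogeneous time-resolved fluorescence cAMP detection after 1hr, expressed as 665/615 nm ratio.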

Test [15] has the same target. Description: Adrenergic beta2 receptor (ADRB2) small molecule agonists, cell-based qHTS assay (AID 1963593).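 Note: CHO cells stably overexpressing human ADRB2.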 The gist of the method:
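CHO cells stably over-expressing ADRB2 were plated overnight at 37C, then dosed with compounds plus a stimulation mix containing 100uM IBMX and 25uM Ro-20-1724 for 0.5hr at room temperature. cAMP was measured by HTRF competition, 1hr.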

In test [16] the target is D(2) dopamine receptor (Homo sapiens) (UniProt P14416). Description: Dopamine D2 receptor (DRD2) small molecule agonists, cell-based qHTS assay (AID 1963594). Note: nearly all actives have a fitted effect of over 35% in size. Note: potency is the fitted concentration of half-maximal effect. The gist of the method:
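cAMP accumulation in DRD2-HEK293 cells measured by HTRF after 1 h detection; compounds added 10 min before NKH477 (200nM […]) forskolin-analogue stimulation, 30 min at room temperature, with Ro20-1724 present at 0.1 mM final.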

The target is the same in test [17]. Description: Dopamine D2 receptor (DRD2) small molecule antagonists, cell-based qHTS assay (AID 1963595; active = well fitted inhibition curve with a large enough effect in the signal ratio in the repeat runs, with a control signal flat; the % refers to the signal ratio). An outline of the steps: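 HEK293 cells stably expressing DRD2 were preincubated with 0.1 mM Ro20-1724, then with compound for 10 min at room temperature. Cells were stimulated with 200 nM NKH477 plus 12 nM quinpirole for 30 min, and cAMP was read by HTRF.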

Test [18] addresses 5-hydroxytryptamine receptor 2A (Homo sapiens) (UniProt P28223). Description: 5-hydroxytryptamine receptor 2A (HTR2A) small molecule agonists, cell-based qHTS assay (AID 1963587). Note: nearly all actives have a fitted effect of over 30% in size. The gist of the method:
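Kinetic calcium-flux fluorescence (2 min, 1 sec intervals) after compound addition in agonist mode. HTR2A-CHO cells were cultured 18 h, then dye-loaded 1 h at 37 C.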

A number with no mark means an inactive call. Results filed as inconclusive are left out. The source made the active and inactive calls. Unless noted, calls come from the whole dose curve.

Sequence of Muscarinic acetylcholine receptor M1 (Homo sapiens) (P11229 whole entry, looked up): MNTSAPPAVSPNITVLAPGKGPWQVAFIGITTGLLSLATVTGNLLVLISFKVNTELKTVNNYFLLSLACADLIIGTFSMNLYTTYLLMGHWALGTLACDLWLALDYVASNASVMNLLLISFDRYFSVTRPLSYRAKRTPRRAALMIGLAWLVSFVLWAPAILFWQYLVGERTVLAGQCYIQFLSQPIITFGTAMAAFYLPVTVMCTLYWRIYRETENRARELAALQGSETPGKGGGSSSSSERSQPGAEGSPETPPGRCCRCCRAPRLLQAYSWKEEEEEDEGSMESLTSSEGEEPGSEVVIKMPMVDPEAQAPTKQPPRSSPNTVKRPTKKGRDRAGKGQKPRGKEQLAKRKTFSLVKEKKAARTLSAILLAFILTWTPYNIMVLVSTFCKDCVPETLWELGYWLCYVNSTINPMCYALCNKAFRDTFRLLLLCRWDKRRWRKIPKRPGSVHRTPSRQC
Sequence of Gonadotropin-releasing hormone receptor (Homo sapiens) (P30968 whole entry, looked up): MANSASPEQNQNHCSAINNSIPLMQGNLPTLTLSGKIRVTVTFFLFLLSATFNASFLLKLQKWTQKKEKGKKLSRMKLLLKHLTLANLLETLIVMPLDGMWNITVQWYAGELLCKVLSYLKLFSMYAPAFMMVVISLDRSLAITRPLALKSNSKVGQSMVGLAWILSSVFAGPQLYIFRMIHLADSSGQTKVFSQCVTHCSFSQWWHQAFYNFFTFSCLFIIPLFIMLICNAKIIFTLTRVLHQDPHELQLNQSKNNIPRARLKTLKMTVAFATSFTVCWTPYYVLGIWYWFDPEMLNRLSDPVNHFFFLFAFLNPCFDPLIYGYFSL
Sequence of 5-hydroxytryptamine receptor 2A (Homo sapiens) (P28223 whole entry, looked up): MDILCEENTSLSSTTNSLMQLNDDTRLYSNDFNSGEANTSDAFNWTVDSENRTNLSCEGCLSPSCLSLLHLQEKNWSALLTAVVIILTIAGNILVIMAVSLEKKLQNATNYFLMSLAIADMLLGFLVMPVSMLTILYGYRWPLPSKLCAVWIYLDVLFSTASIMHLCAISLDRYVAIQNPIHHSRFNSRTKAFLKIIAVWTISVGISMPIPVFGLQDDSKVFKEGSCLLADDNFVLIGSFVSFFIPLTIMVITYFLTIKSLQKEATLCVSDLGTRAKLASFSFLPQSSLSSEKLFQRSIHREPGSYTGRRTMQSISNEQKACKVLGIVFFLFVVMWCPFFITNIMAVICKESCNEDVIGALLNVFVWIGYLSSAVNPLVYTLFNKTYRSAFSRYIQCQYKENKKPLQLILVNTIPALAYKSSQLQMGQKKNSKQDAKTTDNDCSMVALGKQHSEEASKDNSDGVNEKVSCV
Sequence of D(2) dopamine receptor (Homo sapiens) (P14416 whole entry, looked up): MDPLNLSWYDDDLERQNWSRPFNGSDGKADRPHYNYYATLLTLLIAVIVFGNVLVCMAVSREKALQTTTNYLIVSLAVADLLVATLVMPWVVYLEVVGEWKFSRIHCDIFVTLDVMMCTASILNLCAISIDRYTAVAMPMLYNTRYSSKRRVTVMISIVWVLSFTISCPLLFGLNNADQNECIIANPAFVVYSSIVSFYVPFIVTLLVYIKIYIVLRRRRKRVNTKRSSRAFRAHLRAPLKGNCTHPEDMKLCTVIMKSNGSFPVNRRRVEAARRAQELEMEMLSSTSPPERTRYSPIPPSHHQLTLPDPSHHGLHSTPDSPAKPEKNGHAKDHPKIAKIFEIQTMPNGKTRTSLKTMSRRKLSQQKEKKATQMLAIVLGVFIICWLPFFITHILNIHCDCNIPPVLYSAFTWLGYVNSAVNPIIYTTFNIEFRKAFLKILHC
Sequence of KiSS-1 receptor (Homo sapiens) (Q969F8 whole entry, looked up): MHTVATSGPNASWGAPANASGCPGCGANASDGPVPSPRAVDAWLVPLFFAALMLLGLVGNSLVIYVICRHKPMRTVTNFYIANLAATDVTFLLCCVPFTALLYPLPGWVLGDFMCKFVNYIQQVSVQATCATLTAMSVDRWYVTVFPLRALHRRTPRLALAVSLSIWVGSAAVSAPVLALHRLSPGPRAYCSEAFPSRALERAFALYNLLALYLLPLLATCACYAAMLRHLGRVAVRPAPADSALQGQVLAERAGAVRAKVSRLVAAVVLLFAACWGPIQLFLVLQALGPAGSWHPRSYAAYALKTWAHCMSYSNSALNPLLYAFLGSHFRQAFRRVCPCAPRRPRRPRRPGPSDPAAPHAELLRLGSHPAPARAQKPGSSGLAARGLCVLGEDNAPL
Sequence of Beta-2 adrenergic receptor (Homo sapiens) (P07550 whole entry, looked up): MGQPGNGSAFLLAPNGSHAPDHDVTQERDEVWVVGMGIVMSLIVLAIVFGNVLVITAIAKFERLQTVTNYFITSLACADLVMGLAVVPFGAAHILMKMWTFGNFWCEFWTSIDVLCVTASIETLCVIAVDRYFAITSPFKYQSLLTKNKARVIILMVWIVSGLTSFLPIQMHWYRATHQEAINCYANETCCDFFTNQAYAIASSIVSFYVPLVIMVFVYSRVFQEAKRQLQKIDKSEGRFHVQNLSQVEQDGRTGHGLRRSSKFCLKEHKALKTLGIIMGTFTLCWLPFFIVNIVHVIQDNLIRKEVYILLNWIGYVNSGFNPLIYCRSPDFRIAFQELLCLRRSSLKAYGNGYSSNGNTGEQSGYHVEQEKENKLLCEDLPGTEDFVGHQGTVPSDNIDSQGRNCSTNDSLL

On to `Cc1ccc(N)cc1S(=O)(=O)O`, for which the Potency result in test [1], in test [2], in test [3], in test [4], in test [5] and in test [6] was “inactive” in each case. Besides, the Potency result in test [7], in test [8], in test [9], in test [10], in [11] and in [12] was “inactive” in each case. Also, the Potency entry in [13], in test [14], in test [15], in test [16] and in [17] was “inactive” each time.
As for `CN1C(CSCC(F)(F)F)Nc2cc(Cl)c(S(N)(=O)=O)cc2S1(=O)=O` (stereo not given), the Potency result in [1], in [2], in test [3], in test [4], in test [5] and in test [6] was “inactive” in each case. The Potency result in [7], in test [8], in [18], in test [10], in test [11] and in test [12] was “inactive” each time. Further, the Potency result in test [13], in [14], in test [15], in test [16] and in [17] was “inactive” in each case.
For the compound `S=C(S)NCCNC(=S)S`, the Potency entry in test [1], in test [2], in test [3], in test [4], in test [5] and in [6] was “inactive” in each case. The Potency result in test [7], in test [8], in test [9], in [10], in test [11] and in [12] was “inactive” each time. Further, the Potency result in test [15], in test [16] and in [17] was “inactive” each time.
Take `CCOC(=O)C1=NN(c2ccccc2)C(=O)C1`: the Potency entry in [1], in test [2], in test [3], in [4], in test [5] and in [6] was “inactive” throughout. The Potency entry in test [7], in test [8], in [9], in test [11], in test [12] and in test [13] was “inactive” each time. Also, the Potency result in test [14] and in test [17] was “inactive” in each case.
Turning to `O=C1c2c(O)ccc([N+](=O)[O-])c2C(=O)c2c([N+](=O)[O-])ccc(O)c21`, the Potency was 15.2 µM (active) in test [1]; 6.06 µM (active) in test [2]; 17.2 µM (active) in test [3]; 18 µM (active) in test [6]; 20.2 µM (active) in [7]; 5.71 µM (active) in test [8]. For the same compound, the Potency entry in test [4], in test [5], in test [18], in test [10] and in test [11] was “inactive” in each case.
Regarding `N[C@@H](CCC(=O)O)C(=O)O`, the Potency result in test [1], in [2], in [3], in [4], in test [5] and in [6] was “inactive” in each case. The Potency result in [7], in test [8], in test [18], in test [10], in test [11] and in test [12] was “inactive” each time. The Potency entry in test [13], in test [14], in test [16] and in test [17] was “inactive” each time.
In the case of `O=C1[C@@H]2[C@H]3CC[C@H](C3)[C@@H]2C(=O)N1CCCCN1CCN(c2ncccn2)CC1`, the Potency entry in [1], in test [2], in test [3], in [4], in [5] and in test [6] was “inactive” each time. Moreover, the Potency result in test [7], in test [8], in [18], in [10], in test [11] and in test [12] was “inactive” in each case. For the same compound, the Potency entry in test [13] and in test [14] was “inactive” throughout. Besides, the Potency in test [16] is 0.0944 µM (active).

(Values after PubChem BioAssay (Tox21).)
